# Assay results: PubChem BioAssay AID589 (National Center for Advancing Translational Sciences (NCATS), 2007)
# Screen size: about 59,000 compounds; about 6,200 (11%) were called active. About 9% were inconclusive and are not listed. No stated cut-off is given here; in the data, active means max dye-equivalent concentration above about 10 nM; inconclusive means mostly about 1.1 nM to 9.6 nM; inactive means weaker than that. The sample as a whole holds a higher share of actives than the screen did. Some structures have more than one record in an assay (separate samples or runs), and their calls can disagree.
# Test: qHTS Assay for Spectroscopic Profiling in 4-MU Spectral Region
# Conditions: compound autofluorescence, 340/450 nm, 4-MU equivalents; hits give high values
# Source text: NIH Molecular Libraries Screening Centers Network [MLSCN] NIH Chemical Genomics Center [NCGC] […] Occasionally, the artifactual effect may originate from the compounds own spectral or other biophysical properties which generally tend to track its assay concentration. Pre-screening/profiling the library with respect to the compounds spectral properties should help one exclude false positives early on. While the most informative fluorescent profiling data set is obtained by performing a full excitation and emission scan of each well by using a monochromator-based plate reader, such an approach is practical only on a very limited scale as scanning each well requires long time. An alternative approach, applied here, is to perform plate reader scans using selected excitation and emission wavelength pairs to generate a multidimensional relational database that correlates compound concentration and the respective relative fluorescence intensity at a given wavelength set. A standard curve of 4-methylumbelliferone (4-MU) present on each plate as six-point concentration series, was used to compute a normalized fluorescence response, termed dye-equivalent concentration, for each compound at each concentration.
# NCGC Assay Protocol Summary: Buffer: 100 mM Tris buffer, pH 8.0 Dye standard plate: The wells in columns 1 through 4 of a Kalypsys polypropylene 1536-well compound plate were filled with standard solutions of fluorophore corresponding to the spectral region of interest. Solutions of 4-MU were placed in the following wells: A1, B1: 3 mM, A2, B2: 300 uM, A3, B3: 30 uM, A4, B4: zero (DMSO), C1, D1: 3 uM, C2, D2: 900 nM, C3, D3: 300 nM, C4, D4: zero (DMSO). Assay Steps: Six uL of buffer were dispensed to 1536-well Greiner black plates. Compounds and dye standards (23 nL) were transferred via Kalypsys PinTool. The plates were incubated for 15 min at room temperature, and then read on ViewLux (Perkin-Elmer) High-throughput CCD imager using 340 nm and 450 nm excitation and emission filter set. Keywords: NIH Roadmap, MLSCN, MLI, MLSMR, qHTS, NCGC, Fluorescent Profiling, 4MU, 4-MU
Compound,max dye-equivalent concentration,outcome
CCOC(=O)CSc1nnc(CNC(=O)c2cccs2)n1-c1ccccc1,inactive,
Cc1[nH]c(N)nc(=S)c1CCCNc1ccccc1,inactive,
C=CCn1c(COc2ccccc2C)nnc1SCC(=O)O,inactive,
COc1ccc(C(=O)OCC(=O)c2ccc(C)c(S(=O)(=O)N3CCOCC3)c2)cc1OC,inactive,
O=C(CSc1nnc(-c2cccnc2)n1Cc1ccco1)c1ccc(Cl)cc1,inactive,
O=C1[C@@H]2C(Cc3ccc(O)cc3)NC3(C(=O)Nc4ccc(F)cc43)[C@@H]2C(=O)N1c1ccc(F)cc1 (stereo partly drawn),inactive,
COc1ccccc1-c1nc(NCc2cccs2)c2ccccc2n1,inactive,
Cc1ccc(NC(=O)Cn2nc(C)c3ccccc3c2=O)c(C)c1,inactive,
CCOc1ccccc1-n1c(SCC(=O)NCc2ccco2)nnc1-c1ccncc1,inactive,
CCCOc1ccccc1C(=O)NCCCC(=O)O,inactive,
COc1ccc(-c2nn(-c3ccccc3)cc2C(=O)Nc2nc(CC(C)=O)ns2)cc1,inactive,
CC(=O)Nc1ccc(-c2nn3c(C)nnc3s2)cc1C,inactive,
CNC(=O)Nc1cc(C(C)(C)C)no1,inactive,
Cc1ccccc1-n1c(SCC(=O)NCc2cccs2)nnc1-c1ccncc1,inactive,
COCCCNC(=O)C1CC(=O)N(c2ccc(C)cc2)C1 (stereo not drawn),inactive,
CC1(C)NC(=O)N(CCOc2cccc(Oc3ccccc3)c2)C1=O,inactive,
CC(C)c1ccc(-c2nn[nH]n2)cc1,inactive,
Fc1ccc(-c2nnc3sc(-c4ccc5c(c4)OCO5)nn23)cc1,26 nM (active),
Cc1ccc(-n2nc3cc(Cl)c(NC(=O)c4ccco4)cc3n2)cc1,54 nM (active),
O=C(COC(=O)CCC(=O)c1cccs1)NCc1ccco1,inactive,
CC1(C)C(=O)C2(CCCCC2)C(=O)OC1c1cccs1 (stereo not drawn),inactive,
Cc1nnc(NC2=NCCCCC2)o1,inactive,

Compound,max dye-equivalent concentration,outcome
Cc1c(NC(=O)C(C)OC(=O)c2cc3c4ccccc4n(C)c3s2)c(=O)n(-c2ccccc2)n1C (stereo not drawn),110 nM (active),
CCN(CC(=O)NCc1cccs1)c1nnnn1-c1ccccc1,inactive,
CC(C)Cn1c(CCC(=O)O)ccc1-c1cccs1,350 nM (active),
Cn1nnc(NC(=O)CSc2ncn[nH]2)n1,inactive,
CCCCCCC(=O)N(O)C1CC(=O)N(c2ccccc2)C1=O (stereo not drawn),inactive,
O=C(Cn1cnc2c(cnn2-c2ccccc2)c1=O)NCc1ccccc1,inactive,
NC(=O)CSc1c[nH]c2ccccc12,inactive,
C[C@@H]1CC[C@H]2[C@H](C)[C@H]3[C@H](C[C@H]4[C@@H]5CC=C6C[C@@H](O)CC[C@@]6(C)[C@@H]5C[C@@H](O)[C@]34C)N2C1,inactive,
O=C(NC(c1ccccc1)c1ccccc1)N1CCN(CCO)CC1,inactive,
COc1cccc(Cn2c(=O)c(CCc3ccccc3)nc3cnc(N(C)C)nc32)c1,22 nM (active),
CCOc1ccc2[nH]c(=O)c(C(c3nnnn3CCOC)N3CCOCC3)cc2c1 (stereo not drawn),720 nM (active),
CCOC(=O)c1cnc(-n2nc(C)cc2C)nc1-n1nc(C)cc1C,inactive,
O=C(CSc1nnc(-c2ccccn2)n1-c1ccccc1)Nc1ccc2c(c1)OCO2,inactive,
CCCCSc1nnc(-c2ccc(NC(=O)CC)cc2)n1C,inactive,
CCCC(=O)NC(C)C(c1cccs1)N1CCN(c2ccccc2)CC1 (stereo not drawn),inactive,
CCOC(=O)c1cc2cc(C)ccc2[nH]1,inactive,
O=C(O)[C@@H]1[C@@H](C(=O)O)[C@]23C[C@@]2(C(=O)O)[C@]2(C(=O)O)CCC3=C3CCCC312,inactive,
CN1C(=O)c2ccc(NC(=O)C3CCCCC3)cc2C1=O,230 nM (active),
O=S(=O)(NCc1ccc2c(c1)OCO2)c1cccc2nsnc12,inactive,
O=C(Nc1nnc(CCc2ccccc2)s1)C1CCCO1 (stereo not drawn),inactive,
N#CC(C(=O)c1ccc(S(=O)(=O)N2CCCCCC2)cc1)c1nc2ccccc2[nH]1 (stereo not drawn),24 nM (active),
Cc1ccc2cc3cc(C(=O)N4CCCCCC4)oc3nc2c1,12 nM (active),

Compound,max dye-equivalent concentration,outcome
Cc1cc(C)c2c(c1)cc(C)c1nnc(SCC(=O)Nc3cc(C)on3)n12,inactive,
CCOC(=O)N1CCC(NC(=O)Cc2cn(C)c3ccccc23)CC1,inactive,
COCCn1c(=O)c(-c2cccs2)nc2cncnc21,74 nM (active),
CCn1c(SCC(=O)Nc2cc(C)ccc2C)nnc1-c1cnccn1,inactive,
CCN(CC)CCNC(=O)c1cc(S(C)(=O)=O)ccc1OC,10 nM (active),inactive
COc1ccc(C(=O)n2nc(-c3ccc(C)cc3)nc2N)cc1OC,35 nM (active),
COc1ccc(Oc2ncc3nc(C)c(=O)n(-c4ccccc4)c3n2)cc1,inactive,
O=C(O)c1nn(-c2ccc(Cl)cc2)c2c1C(=O)c1ccccc1C2=O,inactive,
Cc1ccc(N(C(=O)CC2NC(=O)NC2=O)C2(C(=O)NC3CCCC3)CCCCC2)cc1 (stereo not drawn),inactive,
O=c1c2ccccc2oc2nc(C3CCCCC3)n(Cc3ccco3)c(=O)c12,inactive,
CC(C[N+](C)(C)C)OC(N)=O (stereo not drawn),inactive,
Cc1ccnc(NC(=O)c2ccc(NC(=O)c3ccco3)cc2)c1,inactive,
CC(C)N(C(=O)COC(=O)c1ccccc1C(=O)N1CCN(c2ccc(F)cc2)CC1)C(C)C,inactive,
COc1ccccc1C(=O)NCCn1cc(SCC(=O)NCc2ccco2)c2ccccc21,inactive,
O=C(Nc1ccc(S(=O)(=O)N2CCCCC2)cc1)c1cnccn1,inactive,
CN1CCN(C(=O)c2ccc(NS(=O)(=O)c3ccccc3)cc2)CC1,inactive,
C=CCn1c(CC(=O)Nc2cccc(OC)c2)nnc1SCC(=O)NC1CCCCC1,inactive,
Cc1ccc(Cn2nnc3c(=O)n(CC(=O)N4CCCCC4)cnc32)cc1,inactive,
COCCNC(=O)CN(C(=O)CCC(=O)Nc1cc(C)on1)c1ccc(C)cc1C,inactive,
Cc1ccc(C(c2nnnn2CS(=O)(=O)c2ccc(C)cc2)N2CCC(C(N)=O)CC2)cc1 (stereo not drawn),inactive,
CCC12CN3CC(CC)(CN(C1)C31C(=O)N(C)c3ccc(C)cc31)C2=O (stereo not drawn),inactive,
O=S(=O)(/C=C/c1ccccc1)NCCc1ccccn1,inactive,

Compound,max dye-equivalent concentration,outcome
CCc1nc(Nc2ccc3nccnc3c2)c2oc3ccccc3c2n1,55 nM (active),
Cc1cc(C)cc(N(C(C)C(=O)Nc2c(C)n(C)n(-c3ccccc3)c2=O)S(C)(=O)=O)c1 (stereo not drawn),inactive,
CC(=O)N1CCC2(CC1)CCN(c1ccncc1)CC2,inactive,
COC(=O)c1ccccc1NC(=O)Cn1nc(C(F)(F)F)c2c1CCC2,inactive,
COc1ccc(OCCCON2C(=O)c3ccccc3C2=O)cc1,inactive,
CCOC(=O)c1cc(C)sc1NC(=O)C1CCC1,inactive,
Cc1cc(C)c2c(n1)nn1c(-n3ccnc3)cc(C)nc21,240 nM (active),
CCOC(=O)c1[nH]c2ccc(C)cc2c1N=C(C)N(C)C,31 nM (active),
Cn1c(SCC(=O)Nc2cccc(NC(=O)c3cccs3)c2)nnc1-c1ccncc1,inactive,
O=C(Nc1ccc(Oc2ccccc2)cc1)c1ccco1,inactive,
COc1ccc(S(=O)(=O)N2CCN(c3ncnc4c(-c5ccccc5)nsc34)CC2)cc1,88 nM (active),
CCCS(=O)(=O)N1CCN(C(=O)c2cccs2)CC1,inactive,
COc1ccc(CN2CC(C(=O)NCCN3CCN(c4ccccc4F)CC3)CC2=O)cc1 (stereo not drawn),inactive,
CCOC(=O)CCCNC(=O)CN1C(=O)NC(CCc2ccccc2)C1=O (stereo not drawn),inactive,
COc1ccc(NC(=O)c2c(C)oc3c2CCCC3)cc1,inactive,
O=C1c2ccccc2C(=O)N1CCCSc1ccccc1,inactive,
CC(C)C(NC(=O)OCc1ccccc1)C(=O)OCC(=O)N1C(C)CCCC1C (stereo not drawn),37 nM (active),
CCOC(=O)N1CCN(CC(=O)c2c(C)[nH]c3ccccc23)CC1,inactive,
O=C(NC1CCCCC1)N1CCc2[nH]c3ccccc3c2C1,inactive,
CCOC(=O)c1cc2ccccc2nc1C,inactive,
COC(=O)c1cn(CC(=O)NCc2cccs2)c2ccccc12,inactive,
CCOP1(=O)C=C(C(C)(C)C)OC1c1ccc(F)cc1 (stereo not drawn),inactive,

Compound,max dye-equivalent concentration,outcome
CCOc1ccc2nc(N3CCCN(C(=O)Nc4ccccc4C)CC3)c(C#N)cc2c1,16 nM (active),
CCC1(C)Cc2c(sc3nc4n(c(=O)c23)CCCS4)CO1 (stereo not drawn),47 nM (active),
COC(=O)c1cccc(NC(=O)CN2CCC(NC(=O)c3cc(OC)c(OC)c(OC)c3)CC2)c1,inactive,
COc1ccc(N2C(=O)CC(N3CCC(C(N)=O)CC3)C2=O)cc1 (stereo not drawn),inactive,
Nc1nc(SCCOc2ccccc2)n[nH]1,inactive,
CCCn1c(=O)c(-c2ccccc2)c(O)c2ccccc21,inactive,
COCCn1c(=O)c(CCc2ccccc2)nc2cncnc21,83 nM (active),
O=C(Nc1cccc(NC(=O)N2CCN(c3ccccc3)CC2)c1)N1CCN(c2ccccc2)CC1,inactive,
Cc1ccc(C(C)C)c(OCc2nnc(SCC(=O)Nc3nccs3)n2C)c1,inactive,
CCCCCN(C(=O)NC(=O)Nc1ccccc1C)S(C)(=O)=O,inactive,
Cc1occc1C(=O)Nc1cccc(Cn2cccn2)c1,inactive,
CCOC(=O)c1sc(=S)n2c1[nH]c(=O)c1ccc(C(=O)OC)cc12,inactive,
CCOC(=O)c1sc(N(Cc2ccccc2)C(=O)CN2C(=O)CN(C)C2=O)nc1C,inactive,
CCS(=O)(=O)N1CCC(C(=O)N2CCN(c3ccccc3)CC2)CC1,inactive,
CC(C)OCCCNc1ncnc2c1[nH]c1ccc(F)cc12,12 nM (active),
COc1ccc(N2C(=O)CCC(C(=O)N(C)C3CCCCC3)C2c2ccc(OC)c(OC)c2)cc1 (stereo not drawn),inactive,
Cc1ccc2nc(NCCCNC(=O)c3cnccn3)c(C#N)cc2c1,160 nM (active),
COCCNC(=O)CSc1nc2c(n1-c1ccccc1)CCCC2,inactive,
CCOc1ccccc1N(CC(=O)NC1CCCCC1)C(=O)CCCC(=O)Nc1ccccn1,inactive,
